PubChem BioAssay (NCI)
Compounds without any hit were thinned out: in the full panel of roughly 83,000, 20% have a hit.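 48-hour exposure, single concentration, 96-well plates; percent growth endpoint where 0 means no net growth. Active: below 10.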 Active and inactive are the calls of the source.

Tested on: SW-620 colon
Assay: NCI-60 one-dose screen, 48 h (100 = growth as untreated, 0 = no growth, -100 = all killed)
Settings: 10 µM unless noted

Structure (SMILES)	growth
NC1(C(=O)N[C@@H](CCO)c2ccc(Cl)cc2)CCN(c2ncnc3[nH]ccc23)CC1	62.7% (inactive)
COC(=O)c1ccc2c(C(=Nc3ccc(N(C)C(=O)CN4CCN(C)CC4)cc3)c3ccccc3)c(O)[nH]c2c1	67.4% (inactive)
CS(=O)(=O)CCNCc1ccc(-c2ccc3ncnc(Nc4ccc(OCc5cccc(F)c5)c(Cl)c4)c3c2)o1	-56.1% (active)
C1=C\COCc2cc(ccc2OCCN2CCCC2)Nc2nccc(n2)-c2cccc(c2)COC/1	3.2% (active)
O=C(Nc1cn[nH]c1-c1nc2ccc(CN3CCOCC3)cc2[nH]1)NC1CC1	11.5% (inactive)
Cc1cc2c(-c3nc4ccccn4c3N)c(O)c(O)cc2c(O)c1-c1c(C)cc2c(-c3nc4ccccn4c3N)c(O)c(O)cc2c1O	22.7% (inactive)
Cc1csc(-c2nnc(Nc3ccc(Oc4ncccc4-c4ccnc(N)n4)cc3)c3ccccc23)c1	20.3% (inactive)
CC(C)CC(=O)Nc1n[nH]c2c1CN(C(=O)C1CCN(C)CC1)C2(C)C	9.91% (active)
Cc1ccccc1N1C(c2ccccc2)=NNC12C=CC(=O)C=C2Cl (centres undefined)	119% (inactive)
C=CCn1c(=O)c2cnc(Nc3ccc(N4CCN(C)CC4)cc3)nc2n1-c1cccc(C(C)(C)O)n1	14.6% (inactive)

Tested on: MCF7 breast
Assay: as above
Settings: 10 µM unless noted

Structure (SMILES)	growth
Cc1cc(C)n(CC(=O)Nc2ccc(-c3nc4ccccc4s3)cc2)n1	26.6% (inactive)
CNS(=O)(=O)Nc1nccc(Cc2c(C)c3ccc(Oc4ncccn4)cc3oc2=O)c1F	79.2% (inactive)
C[C@@H](Oc1cc(-n2cnc3ccc(CN4CCN(C)CC4)cc32)sc1C(N)=O)c1ccccc1C(F)(F)F	17.7% (inactive)
COc1ccc(Cl)c(Nc2nc3ccccc3nc2NS(=O)(=O)c2cccc(NC(=O)C(C)(C)N)c2)c1	20.3% (inactive)
COc1ccc(-c2ccc3c(N4CCOC[C@@H]4C)nc(N4CCOC[C@@H]4C)nc3n2)cc1CO	5.12% (active)
O=C(Nc1cccc(Cl)c1)Nc1ncc(CCNc2ncnc3ccsc23)s1	11.8% (inactive)
C#Cc1cccc(Nc2ncnc3cc(OCCOC)c(OCCOC)cc23)c1	88.3% (inactive)
O=C(Nc1ccc(Nc2ncnc3sc4c(c23)CCOC4)cc1)Nc1ccc(Cl)c(C(F)(F)F)c1	90.5% (inactive)
CCCCN1C(=O)c2cccc3c(-c4ccc5c(c4)ncn5C4CCCCC4)ccc(c23)C1=O	96.7% (inactive)
COc1cc(Nc2c(C#N)cnc3cc(OCCCN4CCN(C)CC4)c(OC)cc23)c(Cl)cc1Cl	58.3% (inactive)
COc1ncc(-c2ccc3nccc(-c4ccnnc4)c3c2)cc1NS(=O)(=O)c1ccc(F)cc1F	8.48% (active)
C/C(=C(/c1ccc(Cl)cc1)c1ccc(OCCN2CCCC2)cc1)c1ccccc1	33.8% (inactive)
COc1cc(OC)c(/C=C/S(=O)(=O)Cc2ccc(OC)c(NCC(=O)O)c2)c(OC)c1	13.1% (inactive)
Nc1ncnc2c1ccn2-c1cccc(NC(=O)c2ccc(N3CCOCC3)c(C(F)(F)F)c2)c1	67.1% (inactive)
C/C=C/C=N/NC(=S)Nc1ccccc1	86% (inactive)
C=CC(=O)Nc1cc(Nc2nccc(-c3cn(C)c4ccccc34)n2)c(OC)cc1N(C)CCN(C)C	-61.3% (active)
C[C@@H](NC(=O)c1ncnc(N)c1Cl)c1ncc(C(=O)Nc2cc(C(F)(F)F)c(Cl)cn2)s1	96.2% (inactive)
COc1cc2c(Oc3ccc4[nH]c(C)cc4c3F)ncnc2cc1OCCCN1CCCC1	89.8% (inactive)
NC[C@@](O)(c1ccc(Cl)cc1)c1ccc(-c2cn[nH]c2)cc1	-22.2% (active)
Cc1cc(O)cc(-c2c(-c3ccnc(-c4cccnc4)c3)cnn2C)c1	43.5% (inactive)

Structure (SMILES)	growth
CS(=O)(=O)N1CCN(Cc2cc3nc(-c4cccc5[nH]ncc45)nc(N4CCOCC4)c3s2)CC1	5.28% (active)
CN[C@@H]1C[C@H]2O[C@@](C)([C@@H]1OC)n1c3ccccc3c3c4c(c5c6ccccc6n2c5c31)C(=O)N[C@H]4O	-46.8% (active)
O=c1[nH]ccc2c(S(=O)(=O)N3CCCNCC3)cccc12	85.9% (inactive)
CCN(CCCOc1ccc2c(Nc3cc(CC(=O)Nc4cccc(F)c4)[nH]n3)ncnc2c1)CCOP(=O)(O)O	46.6% (inactive)
Cn1cc(-c2cnn3c(N)c(Br)c([C@@H]4CCCNC4)nc23)cn1	31.5% (inactive)
C[C@@H](Nc1cc(F)cc(F)c1)c1cc(C(=O)N(C)C)cc2c(=O)cc(N3CCOCC3)oc12	25.2% (inactive)
COc1ccc2c(CCCc3ccc(Cl)cc3Cl)c3[n+](cc2c1OC)CCc1cc2c(cc1-3)OCO2	6.01% (active)
Cn1c(=O)c(F)c(Nc2ccc(I)cc2F)c2c(=O)n(C[C@@H](O)CO)cnc21	83.8% (inactive)
CC(C)(C)c1cnc(CSc2cnc(NC(=O)C3CCNCC3)s2)o1	3.72% (active)
NC1(C(=O)N[C@@H](CCO)c2ccc(Cl)cc2)CCN(c2ncnc3[nH]ccc23)CC1	27.4% (inactive)
COC(=O)c1ccc2c(C(=Nc3ccc(N(C)C(=O)CN4CCN(C)CC4)cc3)c3ccccc3)c(O)[nH]c2c1	33.5% (inactive)
CS(=O)(=O)CCNCc1ccc(-c2ccc3ncnc(Nc4ccc(OCc5cccc(F)c5)c(Cl)c4)c3c2)o1	-39.3% (active)
C1=C\COCc2cc(ccc2OCCN2CCCC2)Nc2nccc(n2)-c2cccc(c2)COC/1	-25.1% (active)
O=C(Nc1cn[nH]c1-c1nc2ccc(CN3CCOCC3)cc2[nH]1)NC1CC1	10.4% (inactive)
Cc1cc2c(-c3nc4ccccn4c3N)c(O)c(O)cc2c(O)c1-c1c(C)cc2c(-c3nc4ccccn4c3N)c(O)c(O)cc2c1O	10.7% (inactive)
Cc1csc(-c2nnc(Nc3ccc(Oc4ncccc4-c4ccnc(N)n4)cc3)c3ccccc23)c1	12% (inactive)
CC(C)CC(=O)Nc1n[nH]c2c1CN(C(=O)C1CCN(C)CC1)C2(C)C	3.99% (active)
Cc1ccccc1N1C(c2ccccc2)=NNC12C=CC(=O)C=C2Cl (centres undefined)	98% (inactive)
C=CCn1c(=O)c2cnc(Nc3ccc(N4CCN(C)CC4)cc3)nc2n1-c1cccc(C(C)(C)O)n1	15.7% (inactive)
